Among all 310,000 compounds or so, about 14,000 (4.5%) showed an effect of 50% or more. The effect is printed as a negative number. This excerpt belongs to a sample that is enriched for strong results.
The compounds below were run against human ether-à-go-go-related gene (hERG) potassium channel (human, UniProt Q12809) (assay: primary screen, population patch clamp on CHO cells stably expressing hERG; higher = less effect of the substance).
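Note: peak tail current of the secondary pulse compared with the same well before compound.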

Chain of human ether-à-go-go-related gene (hERG) potassium channel (Q12809 whole entry, looked up): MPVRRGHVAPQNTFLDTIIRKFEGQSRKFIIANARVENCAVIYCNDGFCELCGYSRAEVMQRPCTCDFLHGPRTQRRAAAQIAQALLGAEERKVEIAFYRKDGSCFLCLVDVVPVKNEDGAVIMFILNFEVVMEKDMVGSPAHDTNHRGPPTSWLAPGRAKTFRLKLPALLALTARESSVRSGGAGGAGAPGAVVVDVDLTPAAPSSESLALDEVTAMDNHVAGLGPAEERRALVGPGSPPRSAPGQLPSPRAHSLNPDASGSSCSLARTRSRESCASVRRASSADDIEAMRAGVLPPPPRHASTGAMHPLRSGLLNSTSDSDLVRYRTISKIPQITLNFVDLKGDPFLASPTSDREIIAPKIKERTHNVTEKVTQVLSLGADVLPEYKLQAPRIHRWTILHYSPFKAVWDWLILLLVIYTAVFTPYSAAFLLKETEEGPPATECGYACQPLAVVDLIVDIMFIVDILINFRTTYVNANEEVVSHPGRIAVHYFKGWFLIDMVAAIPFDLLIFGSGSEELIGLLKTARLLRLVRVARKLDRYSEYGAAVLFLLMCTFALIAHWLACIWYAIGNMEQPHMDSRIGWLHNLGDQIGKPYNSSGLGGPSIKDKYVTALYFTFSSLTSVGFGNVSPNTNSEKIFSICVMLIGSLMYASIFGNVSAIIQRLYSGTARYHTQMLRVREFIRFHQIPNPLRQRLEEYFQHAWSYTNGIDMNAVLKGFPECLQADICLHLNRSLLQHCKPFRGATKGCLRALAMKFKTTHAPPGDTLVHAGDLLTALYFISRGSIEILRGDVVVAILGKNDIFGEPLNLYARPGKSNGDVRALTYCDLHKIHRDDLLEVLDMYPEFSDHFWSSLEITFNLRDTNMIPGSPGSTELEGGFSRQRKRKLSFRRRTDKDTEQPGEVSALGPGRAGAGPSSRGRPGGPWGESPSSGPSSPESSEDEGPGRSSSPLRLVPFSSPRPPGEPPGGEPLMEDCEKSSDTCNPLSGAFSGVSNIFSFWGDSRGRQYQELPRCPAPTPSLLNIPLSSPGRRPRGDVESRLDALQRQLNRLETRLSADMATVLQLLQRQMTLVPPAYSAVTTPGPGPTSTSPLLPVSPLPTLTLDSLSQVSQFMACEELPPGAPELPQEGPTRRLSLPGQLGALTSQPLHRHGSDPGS

SMILES	hERG current change (%, negative = inhibition) at 10uM [%]
CCOC(=O)N1CCN(S(=O)(=O)c2cc3c(cc2C)NC(=O)CO3)CC1	-36.2
Fc1ccccc1C1c2[nH]c3ccccc3c2CCN1CCCn1cccn1 (stereo not drawn)	-46.4
COc1ccc(S(=O)(=O)N2CCCCC2)cc1NC(=O)CN(Cc1ccco1)Cc1ccco1	-23.7
Cc1ccc(C(=O)N/C(=C/c2cccs2)C(=O)NCC2CCCO2)cc1 (stereo not drawn)	-9.01
Cc1ccc(CN(C)C(=O)c2ccccc2Sc2ccccc2C#N)cc1	23.4
CCN(c1ccccc1)S(=O)(=O)c1ccc(OC)c(NC(=O)Cn2cnc3c2c(=O)n(C)c(=O)n3C)c1	-66
O=C(Nc1nc2ccc(F)cc2s1)C1CC(=O)N(c2ccc3c(c2)OCCO3)C1 (stereo not drawn)	-8.48
COc1ccc(CNC(=O)C(c2ccco2)N(Cc2cccs2)C(=O)Cc2cccs2)cc1 (stereo not drawn)	10.6
CCOc1ccc(C(=O)Nc2c3c(nn2-c2ccccc2)CS(=O)(=O)C3)cc1	4.84
CC(C)C(=O)c1cn(CC(=O)NCc2ccc3c(c2)OCO3)c2ccccc12	16
Cc1nnc(NC(=O)CSc2ccc([N+](=O)[O-])cn2)s1	17.9
O=C(CN1CCN(S(=O)(=O)c2ccc(Br)cc2)CC1)N/N=C/c1cccnc1	-31.6
CCC(C(=O)N1CCN(c2ccccn2)CC1)n1nc(C)n2c(cc3occc32)c1=O (stereo not drawn)	-5.95
O=C(NC1CCCCC1)c1ccc(S(=O)(=O)NCc2cccnc2)cc1	5.88
COc1cc(C(=O)NCCNC(=O)c2ccc(C)nc2)cc(OC)c1OC	11.8
COC(=O)c1ccccc1N1CCS(=O)(=O)CC1	18.3
COC(=O)Nc1ccc2c(c1)N(C(=O)CCN1CCOCC1)c1ccccc1S2.Cl	2.68
COc1ccccc1C(=O)Nc1cc(Cl)ccc1-n1cncn1	0.114
COc1cc(NC(=O)CSc2nnc3n2C(C)(C)Cc2ccccc2-3)cc(OC)c1	10
O=C(NCCOc1ccc2ccccc2c1)c1cncc(Br)c1	3.79
COCCCNC(=S)N1CCN(c2nc(-c3ccccc3)cs2)CC1	-5.55
O=Nc1ccc(NOC(=O)c2ccccc2)cc1	5.89
O=C1C2CCCN2C(=O)N1CCCN1CCN(c2ccc([N+](=O)[O-])cc2)CC1 (stereo not drawn)	-68.3
CCN(Cc1ccccc1)C(=O)CN1C(=O)COc2ccc(S(=O)(=O)N3CCCCCC3)cc21	-8.9

SMILES	hERG current change (%, negative = inhibition) at 10uM [%]
Cc1cccc(C(=O)N2CCc3cc(-c4nc(NC(=O)CN5CCCC5)sc4C)ccc32)c1	-0.886
Cc1ccc(NC(=O)CSc2nc(=O)cc(N)n2-c2ccccc2)cc1	20.3
COc1ccccc1N1CCN(C(=O)Nc2ccc([N+](=O)[O-])cc2)CC1	-52.4
Cc1cc(C)cc(-n2c(SCC(=O)NCc3ccc4c(c3)OCO4)nc3ccccc3c2=O)c1	15.9
CCCC[N+]12CCC(CC1)C(=C(c1ccccc1)c1ccccc1)C2.[Br-]	-72.4
CC1Cc2ccccc2N1S(=O)(=O)c1cccc(C(=O)NCCCO)c1 (stereo not drawn)	-27.9
CCN1CCCC1CNC(=O)CN(C)S(=O)(=O)c1ccc(Cl)cc1 (stereo not drawn)	-21.6
O=C(O)C1C2C=CC(C2)C1C(=O)N1CCN(C/C=C/c2ccccc2)CC1 (stereo not drawn)	17.1
CCN1CCC(N2CCN(c3ccc(F)cc3)CC2)CC1	-5.34
O=C(CN1CCOCC1)N/N=C/c1ccc(-c2cccc(Cl)c2Cl)o1	-73.4
CC(=O)N1N=C(c2ccc(NS(=O)(=O)c3ccccc3)cc2)CC1c1ccco1 (stereo not drawn)	-12.2
CCCc1cc(=O)oc2cc(OCC(=O)NCCCN3CCOCC3)c(Cl)cc12	-73
O=C(O)c1nn(-c2cccc(Cl)c2)c(=O)cc1O	4.44
CCOC(=O)c1sc(=S)n(C)c1C	12
Cc1ccc(N(CCCCN2C(=O)c3ccccc3C2=O)C(=O)c2cccs2)cc1	-67.3
CCCC(=O)Nc1cc(-c2nnc(OC)c3ccccc23)ccc1N1CCCCC1	-36.3
O=C(CN1C(=O)CC(c2ccco2)Sc2ccccc21)NCc1ccc2c(c1)OCO2 (stereo not drawn)	-37.1
C=CCNC(=O)/C(=C\c1cccc([N+](=O)[O-])c1)NC(=O)c1ccccc1	-53.4
O=C(NCCc1c[nH]c2ccccc12)c1ccccc1	4.79
CCOC(=O)Nc1ccc2c(c1)nc(CN1CCCCC1)n2C	-7.84
FC(F)(F)c1cccc(N2CCN(c3ccc4nnc(-c5ccccc5)n4n3)CC2)c1	-4.4
COCCn1c(=N)c(S(=O)(=O)c2ccc(F)cc2)cc2c(=O)n3cccc(C)c3nc21	-22.5
C/C(=N/NC(=O)c1cccs1)c1c(C)[nH]n(-c2nc3ccccc3s2)c1=O	7.38
O=C(c1ccc(Cn2c(=O)[nH]c3ccccc3c2=O)cc1)N1CCN(c2ccccn2)CC1	0.196

SMILES	hERG current change (%, negative = inhibition) at 10uM [%]
CCOC(=O)C1CCCN(S(=O)(=O)c2ccc(C)cc2)C1 (stereo not drawn)	-2.86
Cc1cccc(Nc2nc(NCc3ccco3)nc(N)c2[N+](=O)[O-])c1	10.6
CC1=C(C(=O)NC2CC(C)(C)Cc3c2cnn3-c2cccc(F)c2)OCCO1 (stereo not drawn)	-43.5
Cc1cc2oc(=O)cc(CN3CCN(C/C=C/c4ccccc4)CC3)c2cc1O	-80.9
CSc1ccc(CNC(=O)c2ccc(NC(=O)C3=CSCCO3)cc2)cc1	28.4
COc1ccccc1OCC(=O)N/N=C1/C=C(C)CC1	-3.82
COc1cc(S(=O)(=O)N2CCN(C)CC2)c(OC)cc1Cl	13.2
CCC(C)C(=O)Nc1nnc(SCC(=O)Nc2ccccc2F)s1 (stereo not drawn)	10.1
CCOc1ccccc1C(=O)Nc1cc(Cl)ccc1O	14.7
COC(=O)CC1C(=O)NCCN1C(=O)c1c(F)cccc1F (stereo not drawn)	14.5
CCOc1cc(/C=N/NC(=O)CN2CCCCC2)ccc1OCc1cccc(Cl)c1	-45.3
O=C(COc1ccc2c3c(c(=O)oc2c1)CCC3)NC1CCCCC1	4.83
Cn1cc(-c2nnnn2-c2ccc(Cl)cc2)c(=O)c2ccccc21	-69.3
CC1(CCc2ccc3c(c2)OCO3)NC(=O)c2ccccc2N1 (stereo not drawn)	-7.78
O=C(NC(=S)Nc1ccc(CN2CCCCC2)cc1)c1cc2ccccc2o1	-24.3
COc1ccc(CNC(=O)CSc2nnc(C)c(=O)[nH]2)cc1	18.2
CCOC(=O)C1CCCN(c2c(C(=O)c3ccccc3)cnc3ccccc23)C1 (stereo not drawn)	-26.5
COCCCNC(=O)c1cc2c(-c3cccc(OC)c3)nn(C)c2s1	-5.59
CSc1ccc(CN(C)CC(=O)NC(=O)NC(C)(C)C)cc1	-3.83
CNc1nc(C)c(C(=O)OCc2ccccc2)s1	15.9
O=C(c1cc(F)ccc1F)C1CCCN(CCCc2ccccc2)C1 (stereo not drawn)	-73.2
Cc1nc2ccccn2c1C(=O)NC1CCCCC1	1.83
C=CCNC(=S)NC(=O)c1ccc(C)c(Br)c1	3.39
COc1ccc(-n2c(Cc3ccccc3)nnc2SCc2ccc([N+](=O)[O-])cc2)cc1	-68.4

SMILES	hERG current change (%, negative = inhibition) at 10uM [%]
CC(C)CCNS(=O)(=O)c1cc2c3c(c1)CCN3C(=O)CC2	2.2
COC(=O)[C@@H]1CCCN1C(=O)CCc1nnc(C2CCCCC2)o1	6.94
Nc1cncc(C(=O)O)c1 [26671297]	4.06
CCc1ccc2[nH]c(=O)c(CN(CCCN3CCOCC3)C(=O)Nc3ccccc3)cc2c1	-54.2
O=C(Nc1c(C(=O)N2CCC(N3CCCCC3)CC2)oc2ccccc12)c1c(F)cccc1F	-51.7
CCOCCCNc1nc2nc3ccc(C)cn3c(=O)c2cc1C(=O)NCC1CCCO1 (stereo not drawn)	-77.7
C/C(=N/NC(=O)CC(=O)N/N=C(\C)c1ccc([N+](=O)[O-])cc1)c1ccc([N+](=O)[O-])cc1	-28.8
Cc1ccccc1NC(=O)NC1(C(=O)N2CCCC2)CCCCC1	9.33
Cc1cccc(C(=O)Nc2ccc(C(=O)Nc3ccc(O)cc3)cc2)c1	12.5
CCn1c(-c2ccc(N(C)C)cc2)nc2ccccc21	-50.3
CC1CCN(CCCNC(=O)C2CCCN(c3ncnc4c3nc3n4CCCCC3)C2)CC1 (stereo not drawn)	-3.75
CCOc1ccc(OCCOc2cccc(C(F)(F)F)c2)cc1	9.77
CC(=O)N/C(=C\c1ccccc1)C(=O)OCc1ccc(F)cc1	-0.974
O=C(c1ccccc1)c1coc2ccc(O)c(Cl)c12	-10.9
CC(C)n1cc(CN2CCC(n3nccc3NC(=O)Cc3ccccc3)CC2)cn1	7.82
COc1ccc(NC(=O)C2CCN(C(=O)Nc3ccccc3)CC2)cc1S(=O)(=O)N(C)C	12.5
Cc1c(Cl)cccc1-c1ccc(C(=O)N2CCN(c3ccc([N+](=O)[O-])cc3)CC2)o1	-14
COc1ccccc1/C=C/CN1CCCC(CO)(Cc2cccc(Cl)c2)C1 (stereo not drawn)	-69.6
Cl.Oc1cccc(Nc2c3ccccc3nc3ccccc23)c1	-17.6
O=C(CSc1ncnc2scc(-c3ccccc3)c12)N1CCN(Cc2ccc3c(c2)OCO3)CC1	-35.7
Cc1cccc(C)c1NC(=S)N(CCCN1CCN(C)CC1)Cc1cccs1	-47.8
